Results published in PubChem BioAssay (Tox21).
Results filed as inconclusive are left out. Unmarked numbers belong to inactive results. The call rests on the fitted dose curve; in most records, active means well fitted cell-killing curve with a large enough effect in the repeat runs; inconclusive means weak or mixed curves, or effect the other way; inactive means flat fitted curve, though single readings scatter.

Test: qHTS RealTime-Glo MT Cell Viability Assay in HEK293 cells - 32 hour (AID 1224868); further: top concentration of the series differs between compounds; nearly all actives have a fitted effect of over 50% in size
Conditions: RealTime-Glo luminescence; series mostly up to 76.8 µM; activity change, negative = cytotoxic: at the top concentration
Procedure, shortened: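 Cells + reagent dispensed (600 cells/well, HEK293) → 5 h at 37 C/5% CO2 → 23 nL compound in DMSO pinned → 40 h at 37 C → luminescence read at 0, 8, 16, 24, 32, 40 h.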
On the % scale 0 is the no-effect control and ±100 the full control effect.

Structure (SMILES) | activity change, negative = cytotoxic
CCCCc1nc(Cl)c(CO)n1Cc1ccc(-c2ccccc2-c2nn[nH]n2)cc1 | -13.3% [at 35.3 µM]
NO | -12.3%
NC(=O)N1c2ccccc2CC(=O)c2ccccc21 | 2.92% [at 35.3 µM]
CC1=CC(=O)[C@H]2C[C@@H]1C2(C)C | -2.57%
CC(C)(N)C#N | -1.53%
O=S(=O)(O)c1cccc2ccccc12 | 15.7%
CC1=NN(c2cc(S(=O)(=O)O)ccc2Cl)C(=O)C1N=Nc1ccccc1 (configuration not stated) | 9.78%
COc1ccc2cc1Oc1cc3c(cc1OC)CC[N+](C)(C)[C@H]3Cc1ccc(cc1)Oc1c(OC)c(OC)cc3c1[C@@H](C2)[N+](C)(C)CC3 | -2.94% [at 35.3 µM]
CCCC(C)C(=O)OCC (configuration not stated) | 2.38%
COc1c(N2CCNC(C)C2)c(F)cc2c(=O)c(C(=O)O)cn(C3CC3)c12 (configuration not stated) | 10.2% [at 35.3 µM]
CC(=O)OCC(=O)[C@@]1(O)[C@H](C)C[C@H]2[C@@H]3CCC4=CC(=O)C=C[C@]4(C)[C@@]3(F)[C@@H](O)C[C@@]21C | 6.64% [at 35.3 µM]
Nc1ccccn1 | -7.25%
O=C(CO)[C@@H](O)[C@H](O)[C@@H](O)CO | 6.54% [at 35.3 µM]
CCC(C)(CN(C)C)OC(=O)c1ccccc1 (configuration not stated) | 13.8% [at 35.3 µM]
NC(N)=NCCN1CCCCCCC1 | -3.18% [at 0.29 µM]
Cc1ccc(C(=O)Nc2ccc(S(=O)(=O)O)c3cc(S(=O)(=O)O)cc(S(=O)(=O)O)c23)cc1NC(=O)c1cccc(NC(=O)Nc2cccc(C(=O)Nc3cc(C(=O)Nc4ccc(S(=O)(=O)O)c5cc(S(=O)(=O)O)cc(S(=O)(=O)O)c45)ccc3C)c2)c1 | 3.72% [at 35.3 µM]
CCCCS(=O)(=O)N[C@@H](Cc1ccc(OCCCCC2CCNCC2)cc1)C(=O)O | 0.921% [at 35.3 µM]
